Marburg entry inh: qHTS for inhibitors of binding or entry into cells for Marburg Virus | Marburg virus pseudotyped entry inhibition, cell reporter | Potency, µM (top dose mostly 37.8 µM), without a hit: at the highest dose activity change, negative = inhibition, most hits filed as inhibitors | hit rate 1.8% among 300,000; calls by dose curve; tested in HEK293 cells; also: potency is read from the fitted curve at half-maximal effect; % is scaled to controls: 0 for no effect and ±100 for the full control effect
Pf growth 96h: Primary qHTS for delayed death inhibitors of the malarial parasite plastid, 96 hour incubation | P. falciparum luciferase reporter growth, 96 h | Potency, µM (doses to about 28.7 µM), for inactives: top-dose activity change, negative = inhibition, most hits filed as inhibitors | hit rate 6.9% among 320,000 | AID 504834, 2011; also: potency is read from the fitted curve at half-maximal effect; % is scaled to controls: 0 for no effect and ±100 for the full control effect
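Two parasite generations (96 h, 37 C, 5% CO2) of compound exposure in infected erythrocytes (0.05% parasitemia, 2% hematocrit). Luciferase-reporter P. falciparum; decreased luminescence indicates inhibited growth, aimed at apicoplast-acting delayed death.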
Shiga inhibitor: A qHTS for Small Molecule Inhibitors of Shiga Toxin. Vero cells, Shiga toxin protein synthesis inhibition reporter. inhibition, % at 38.7 µM. hit rate 9.2% among 290,000. AID 2315, 2010; in the data active = inhibition mostly above about 28%, no sharp cut-off; inactive = mostly below about 43%; also: 0% is about no effect
Pf growth 48h: Primary qHTS for delayed death inhibitors of the malarial parasite plastid, 48 hour incubation; P. falciparum luciferase growth in erythrocytes, 48 h; Potency, µM (highest dose often 28.7 µM), for the others: at the highest dose activity change, negative = inhibition, actives largely listed as inhibitors; hit rate 5.9% among 310,000; also: potency is read from the fitted curve at half-maximal effect; % is scaled to controls: 0 for no effect and ±100 for the full control effect
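Luciferase-expressing parasites in RBCs, 2% Hct / 0.1% parasitemia final; RPMI 1640 + 0.5% Albumax; 37 C, 5% CO2, one generation; luminescence read-out, lower signal = inhibition.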
CHX counter: Cycloheximide Counterscreen for Small Molecule Inhibitors of Shiga Toxin | cell reporter, cycloheximide protein synthesis inhibition counterscreen | max response, % | hit rate 12% among 300,000 | AID 2314, 2010; in the data active = max response mostly above about 13%, no sharp cut-off; inactive = mostly below about 14%; also: read at 38.3 µM for the half of the compounds with a filed dose; 0% is about no effect
Lassa entry inh: qHTS for Inhibitors of binding or entry into cells for Lassa Virus. Potency, µM (titrated, usually from 37.9 µM), for the others: top-dose activity change, negative = inhibition, usual class: inhibitors. hit rate 1.2% among 300,000. Lassa virus pseudotype entry inhibition, cell reporter; calls by dose curve; tested in HEK293 cells; also: potency is read from the fitted curve at half-maximal effect; % is scaled to controls: 0 for no effect and ±100 for the full control effect; nearly all actives have a fitted effect of over 50% in size
* = called active by the depositor; ? = inconclusive; / = no result given; [ ] = remark or other dose. This is a sample that favours compounds with a hit; in the whole collection about 19% have one here. Unless noted, calls follow the shape of the dose curve; as a rule, active = well fitted inhibition curve with a large enough effect; inconclusive = small, poorly fitted or top-dose-only effect, or another doubt; inactive = no such curve, though single readings can be large or run the other way.

SMILES	Marburg entry inh	Pf growth 96h	Shiga inhibitor	Pf growth 48h	CHX counter	Lassa entry inh
O=C(COc1cccc(NC(=O)c2ccccc2)c1)c1ccc(F)cc1	?	-10%	3	9%	-3	-13%
O=C(O)c1cn(-c2ccc(N3CCCC3)c(F)c2)c2c(F)c(F)c(F)cc2c1=O	12%[46.1 µM]	2%	-11	19%	0	5%[46.1 µM]
Cc1cccc(NC(=S)NC(=O)CCc2ccccc2)c1C	-8%	?	22	/	18*	?
CCC(=O)NC(c1ccc(OC)c(OC)c1)c1cc(Cl)c2cccnc2c1O (stereo unspecified)	?	54%	2	1µM*	7	?
O=C(Nc1ccc(Cl)cc1)c1cccs1	8%	15%	82*	39%	60*	16%
COc1ccc(C(=O)NCC(=O)OCC(=O)Nc2sccc2C#N)cc1OC	0%	31%	36*	60%	22*	-2%
Cc1ccc(C(=O)CCc2ccc(N)cc2)cc1	/	56%	96*	61%	31*	/
COC(=O)C(C)Sc1nc(N)c(NC(=O)c2ccco2)c(=O)[nH]1 (stereo unspecified)	/	-7%	-6	8%	-3	/
CC(NC(=O)OC(C)(C)C)C(=O)N1CCCC1C(=O)NC(Cc1ccccc1)C(N)=O (stereo unspecified)	-1%	?	-6	13%	2	9%
Cc1ccc(N2C(=O)CC(Cc3cccc(C)c3)C2=O)cc1 (stereo unspecified)	-2%	0.29µM*	7	10%	6	9%

Screening results deposited in PubChem by National Center for Advancing Translational Sciences (NCATS).
